Reference: PubChem BioAssay (Tox21)
Activity calls are given as the source filed them. The call rests on the fitted dose curve; in most records, active means well fitted curve in the direction sought with a large enough effect in the repeat runs; inconclusive means weak or mixed curves; inactive means flat fitted curve, though single readings scatter.

Experiment: qHTS assay to test for compound auto fluorescence at 535 nm (green) in HEK293 cell free culture (AID 720682)
Conditions: cell-free medium, green autofluorescence 485/535 nm; series mostly up to 46 µM
From the text: U.S. Tox21 Program National Center for Advancing Translational Sciences [NCATS] NIH Chemical Genomics Center [NCGC] U.S. Environmental Protection Agency [EPA] National Institutes of Environmental Health Sciences [NIEHS] National Toxicology Program [NTP] U.S. Food and Drug Administration [FDA] Tox21 Assay Overview: Compound auto fluorescence often interferes with screening of the compound library against various biological targets and signaling pathways. Some of these compounds may have fluorophoric properties. Such properties may interfere with the assay outputs resulting in false positives and/or negatives. To decrease such complications and ensure the compound activities are relevant in terms of biological response, the Tox21 10K compound library was screened for auto fluorescence. From the fluorophores used as reporter signals in our screening assays, the auto fluorescence equivalencies of compounds against three fluorophores have been evaluated: Triamterene, Fluorescein and Rose Bengal sodium for blue, green and red fluorescence, respectively. The fluorescence intensities were measured using Excitation/Emission wavelengths at 405/460nm, 485/535nm and 540/590nm for blue, green and red labels, respectively. This assay includes the green fluorescence data.
Tox21 Assay Protocol Summary: 5 uL of culture medium (DMEM containing 10% FBS) per well was dispensed into black wall/clear bottom 1536-well plates using a Multidrop Combi Dispenser (ThermoFisher Scientific, Waltham, MA). After 23 nL compound or DMSO vehicle was transferred into assay plate by a pintool work station (Kalypsys, San Diego, CA), fluorescence intensities in the assay plates were measured by an Envision (PerkinElmer, Shelton, CT) plate reader using three labels for measuring blue, green and red fluorescence at […] 460, 535 and 590nm respectively.
In the case of `CC[C@@]1([C@@H]2O[C@@H]([C@H]3O[C@@](O)(CO)[C@H](C)C[C@@H]3C)C[C@@H]2C)CC[C@H]([C@]2(C)CC[C@]3(C[C@H](O)[C@@H](C)[C@@H]([C@@H](C)[C@@H](OC)[C@H](C)C(=O)O)O3)O2)O1` (stereo in doubt), the outcome is reported as “inactive”. In the case of `O=S(=O)(O)CC(S)CS` (stereo not given), the outcome is reported as “inactive”. For `Cc1cccc(C)c1NC(=O)C1CCCCN1C` (stereo not given), the outcome was “inactive”. With `Cc1c(O)c(=O)ccn1C` the outcome was “inactive”. In the case of `NCc1cccc(C2CCN(C(=O)c3ccc(C#Cc4ccccc4F)o3)CC2)c1`, the outcome is reported as “inactive”. With `CC(C)CCC[C@@H](C)[C@H]1CC[C@H]2[C@@H]3CC=C4C[C@@H](O)CC[C@]4(C)[C@H]3CC[C@]12C` the outcome was “inactive”. With `COc1ccc2ccccc2c1` the outcome was “inactive”. For `O=C(O)c1ccc(NC2OC[C@@H](O)[C@H](O)[C@H]2O)cc1` (stereo not given in full), the outcome was “inactive”. In the case of `CS(=O)(=O)c1ccc([C@@H](CC2CCCC2)C(=O)Nc2cnccn2)cc1Cl`, the outcome is reported as “inactive”. In the case of `CC(C)CCC[C@@H](C)[C@H]1CC[C@H]2[C@@H]3CC[C@@H]4C[C@H](O)CC[C@]4(C)[C@H]3CC[C@]12C`, the outcome is reported as “inactive”. For `O=C(O)Cc1nn(Cc2ccc(Br)cc2F)c(=O)c2ccccc12`, the outcome was “inactive”. In the case of `CC(=O)O[C@H]1C[C@@H]2CC[C@@H]3[C@H](CC[C@@]4(C)[C@H]3C[C@H]([N+]3(C)CCCCC3)[C@@H]4OC(C)=O)[C@@]2(C)C[C@@H]1[N+]1(C)CCCCC1`, the outcome is reported as “inactive”. With `c1ccc2cc3c4ccccc4c4ccccc4c3cc2c1` the outcome was “inactive”. In the case of `CCCCCCOC(=O)c1cccnc1`, the outcome is reported as “inactive”. In the case of `Cc1cnc(C(=O)O)c[n+]1[O-]`, the outcome is reported as “inactive”. In the case of `Cc1ccc(Cl)c(N)c1Cl`, the outcome is reported as “inactive”. For `Cc1ccc2nc(-c3ccc(N)cc3)sc2c1S(=O)(=O)O`, the outcome was “inactive”. For `CCc1ncnc2cc(OC)c(OC)cc12`, the outcome was “inactive”. For `COC(=O)C[C@](O)(CCCC(C)(C)O)C(=O)O[C@@H]1C(OC)=CC23CCCN2CCc2cc4c(cc2[C@H]13)OCO4` (stereo not given in full), the outcome was “inactive”. With `NCC(O)CC(=O)O` (stereo not given) the outcome was “inactive”. For `O=C(O)c1cc(O)c2c(c1)[C@H]([C@H]1c3cc(C(=O)O)cc(O)c3C(=O)c3c(O[C@@H]4O[C@H](CO)[C@@H](O)[C@H](O)[C@H]4O)cccc31)c1cccc(O[C@@H]3O[C@H](CO)[C@@H](O)[C@H](O)[C@H]3O)c1C2=O`, the outcome was “inactive”. For `CC(C)(S)C(=O)N[C@@H](CS)C(=O)O`, the outcome was “inactive”. For `CC(C)c1ncc([N+](=O)[O-])n1C`, the outcome was “inactive”. In the case of `Nc1ccc(N)c([N+](=O)[O-])c1`, the outcome is reported as “inactive”. With `CNC(=O)OCc1cccc(COC(=O)NC)n1` the outcome was “inactive”. With `CN[C@H](CC(C)C)C(=O)N[C@H]1C(=O)N[C@@H](CC(N)=O)C(=O)N[C@H]2C(=O)N[C@H]3C(=O)N[C@H](C(=O)N[C@@H](C(=O)O)c4cc(O)cc(O)c4-c4cc3ccc4O)[C@H](O)c3ccc(c(Cl)c3)Oc3cc2cc(c3O[C@@H]2O[C@H](CO)[C@@H](O)[C@H](O)[C@H]2O[C@H]2C[C@](C)(N)C(O)[C@H](C)O2)Oc2ccc(cc2Cl)[C@H]1O` (stereo not given in full) the outcome was “inactive”. In the case of `N[C@H](C(=O)O)[C@@H]1CC(Cl)=NO1`, the outcome is reported as “inactive”. In the case of `Cc1c(N)nc([C@H](CC(N)=O)NC[C@H](N)C(N)=O)nc1C(=O)N[C@H](C(=O)N[C@H](C)[C@@H](O)[C@H](C)C(=O)N[C@H](C(=O)NCCc1nc(-c2nc(C(=O)NCCCCN=C(N)N)cs2)cs1)[C@@H](C)O)[C@@H](O[C@@H]1O[C@@H](CO)[C@@H](O)[C@H](O)[C@@H]1O[C@H]1O[C@H](CO)[C@@H](O)[C@H](OC(N)=O)[C@@H]1O)c1cnc[nH]1`, the outcome is reported as “inactive”. With `CC(C)C[C@@H](NC(=O)[C@@H](O)[C@H](N)Cc1ccccc1)C(=O)O` the outcome was “inactive”. With `CNCC(=O)N[C@@H](CCCN=C(N)N)C(=O)N[C@H](C(=O)N[C@@H](Cc1ccc(O)cc1)C(=O)N[C@H](C(=O)N[C@@H](Cc1cnc[nH]1)C(=O)N1CCC[C@H]1C(=O)N[C@@H](C)C(=O)O)C(C)C)C(C)C` the outcome was “inactive”. With `CC/C(=C(/CC)c1ccc(OP(=O)(O)O)cc1)c1ccc(OP(=O)(O)O)cc1` the outcome was “inactive”. In the case of `O=C(O)/C=C/C(O)c1ccc(Cl)cc1` (stereo not given), the outcome is reported as “inactive”. For `CCCCCCCCOC(=O)c1cc(O)c(O)c(O)c1`, the outcome was “inactive”. In the case of `c1ccc(-n2cnnn2)cc1`, the outcome is reported as “inactive”. In the case of `Cc1cn([C@H]2C[C@H](O)[C@@H](CO)O2)c(=O)[nH]c1=O`, the outcome is reported as “inactive”. In the case of `Cc1cc(N)c2ccccc2[n+]1CCCCCCCCCC[n+]1c(C)cc(N)c2ccccc21`, the outcome is reported as “inactive”. In the case of `c1ccc(-c2ccc(C(c3ccccc3)n3ccnc3)cc2)cc1` (stereo not given), the outcome is reported as “inactive”. With `C=CC1=C(C(=O)O)N2C(=O)[C@@H](NC(=O)/C(=N/OCC(=O)O)c3csc(N)n3)[C@H]2SC1` (stereo in doubt) the outcome was “inactive”. In the case of `CN(C)CCC(O)(c1ccccc1)c1ccccc1Cl` (stereo not given), the outcome is reported as “inactive”. For `CCCCCCCCCCCCN1CCCC1=O`, the outcome was “inactive”.
